Compound activity from PubChem BioAssay.
This is a sample that favours compounds with a hit; in the whole collection about 3.6% have one here.
D1 potentiator – enhances dopamine response at the human D1 receptor | P21728 | HEK293 TREx D1 cells, calcium flux, dopamine EC20 potentiation | potentiation, % at 10 µM | 360,000 compounds, 0.036% hits; in the data active = potentiation above about 30%; note: 0% is about no effect
TRHR agonist – TRH receptor (human) agonism; P34981; TRHR cells, calcium flux fluo-8, FDSS agonist mode; activation, % at 2 µM; 360,000 compounds, 0.18% hits; AID 493084; note: 0% is about no effect
Target sequence (P34981 whole entry, looked up): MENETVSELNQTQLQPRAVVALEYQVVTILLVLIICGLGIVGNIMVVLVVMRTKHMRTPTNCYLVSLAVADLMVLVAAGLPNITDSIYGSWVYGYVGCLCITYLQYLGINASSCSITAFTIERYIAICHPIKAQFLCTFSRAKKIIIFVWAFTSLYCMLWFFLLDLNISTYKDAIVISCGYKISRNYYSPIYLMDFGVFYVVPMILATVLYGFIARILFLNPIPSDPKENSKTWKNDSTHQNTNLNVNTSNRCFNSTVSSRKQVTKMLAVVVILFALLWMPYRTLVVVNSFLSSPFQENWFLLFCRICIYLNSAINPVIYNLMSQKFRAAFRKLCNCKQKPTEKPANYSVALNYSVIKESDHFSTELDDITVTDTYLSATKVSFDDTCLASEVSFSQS
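Fluo-8-loaded TRHR cells; 10 s baseline, compound added, kinetic Ca2+ fluorescence read 1/s, agonist mode.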
D1 agonist – activates the human D1 dopamine receptor | P21728 | HEK293 T-REx D1 cells, calcium flux, agonist mode | activation, % at 2 µM | 360,000 compounds, 1% hits; note: 0% is about no effect
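Inducible HEK293 T-REx D1 cells, force-coupled to calcium signalling, were plated at 4000 cells/well with tetracycline and held overnight at 30 C. After no-wash calcium dye loading, compound-evoked calcium rise over 180 s flagged agonists.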
TRHR PAM – TRH receptor (human) allosteric enhancement; P34981; TRHR cells, fluo-8 calcium fluorescence, EC20 TRH enhancement; enhancement, % at 2 µM; 360,000 compounds, 0.66% hits; in the data active = enhancement above about 30%; note: 0% is about no effect
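TRHR-expressing cells loaded with fluo-8 calcium dye were read kinetically (ex 480/em 530) during compound addition, then stimulated with an EC20 of TRH (10 nM final). Enhancement of the Gq-mediated intracellular calcium response was scored.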
D1 antag – antagonists of human D1 dopamine receptor; 360,000 compounds, 3.2% hits; HEK293 TREx D1 cells, calcium flux, dopamine EC80; hits give low values; activity change, negative = inhibition, % at 10 µM; P21728; in the data active = activity change below about -30%; note: % is set by controls: 0 for no effect and ±100 for the full control effect
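HEK293 T-REx cells expressing inducible, force-coupled D1 receptor; no-wash Ca dye, 30–90 min RT. Cmpd → 180 s read at 1 Hz → EC80 DA → 180 s read.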
LDHA inh – inhibitors of human lactate dehydrogenase A; P00338; purified LDHA, NADH/diaphorase-resazurin fluorescence; hits give low values; AID 1347041; activity change, % (values are at about 110 or 230 µM); 480,000 compounds, 0.15% hits; in the data active = activity change below about -30%;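 note: plate controls were DMSO wells for no effect and wells without enzyme for full effect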
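Human LDH5 (2 nM) was incubated with 0.06 mM NADH and 0.2 mM pyruvate for 5 min at room temperature in Tris pH 7.4. Remaining NADH was coupled through diaphorase/resazurin, and resorufin fluorescence was read at 0 and 20 min.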
Numbers without * were called inactive; / = not tested or not shown; ! = a repeat was not active. Cut-off read from the data, not from the text of the source, unless noted: active = activation above about 30%; inactive = the rest.

SMILES	D1 potentiator	TRHR agonist	D1 agonist	TRHR PAM	D1 antag	LDHA inh
NC(=S)Nc1ccc(Oc2ccc(NC(N)=S)cc2)cc1	-2	0	1	9	-30*	-11
CCOc1ccc(NC(=O)CC2C(=O)N(c3ccccc3)C(=O)N2Cc2ccc3c(c2)OCO3)cc1 (stereo unspecified)	1	-1	0	-1	-51*	1
CCCCCC/C(=N\NS(C)(=O)=O)c1ccccc1	29	0	-1	0	-68*	-2
COc1cccc(Cn2nnc(C(=O)NCc3ccc(F)cc3)c2N)c1	-6	0	1	4	-50*	-6
Cc1ccc(CNC(=O)CSc2ccc(-c3ccccn3)nn2)cc1	-1	-1	-2	0	21	16
COc1cccc(-c2ocnc2C(=O)Nc2ccc(OC)cc2OC)c1	/	/	/	/	/	-9
O=S(=O)(Nc1nc2ccccc2nc1Nc1ccc(F)cc1)c1ccc(F)cc1	/	/	/	/	/	4
Cc1c(C#N)c(N)nc2c3c(sc12)NC(=O)CC3c1ccccc1F (stereo unspecified)	/	/	/	/	/	1
Cc1ccc(OCC(=O)O/N=C(\N)c2ccccn2)cc1C	-8	0	8	-2	-44*	-9
N#Cc1cc2c(nc1SCc1cccc(Cl)c1)CCCCC2	-3	0	2	2	-39*	-3
Cc1ccc(NC(=O)c2ccc(S(=O)(=O)N3CCC(C)CC3)cc2)cc1	-5	0	0	4	-39*	-10
O=C(NC1CC1)c1sc2ccccc2c1Cl	-4	-1	1	-1	-2	-2
CCCNC(=O)CNC(=O)Cn1c(-c2ccccc2)cc2ccccc21	/	/	/	/	/	9
COc1ccc(S(=O)(=O)N(CC(=O)Nc2ccccc2Br)Cc2ccccc2)cc1	0	2	44*	1	15	0
O=C(/C=C/c1ccc(Cl)cc1Cl)NCCSCc1ccccc1	-10	2	6	-3	-46*	0
NNc1cc(N2CCN(c3ccccc3)CC2)ncn1	/	/	/	/	/	11
O=C(Cn1nc(C(=O)O)c2ccccc2c1=O)Nc1ccccc1Cl	/	/	/	/	/	-10
CCc1ccc(CNC(=O)Cn2nc(C)c3c(C)n(-c4ccc(C)cc4)nc3c2=O)cc1	-2	-1	2	-15	-4	-5
COc1ccc(N2CCOCC2)c(NC(=O)c2ccc3c(c2)OCO3)c1	-1	0	2	38*	2	1
COC(=O)C1=C(C)N(Cc2ccccc2)C(=O)N[C@H]1c1ccccc1	-6	0	100*	7	-6	-6
CCN(Cc1cccc(OC)c1)CC1CCCN(CCc2cccc(OC)c2)C1 (stereo unspecified)	-8	1	8	3	-39*	-3
Cc1ccc(S(=O)(=O)N(C)c2ccc(C(=O)NCc3cccnc3)cc2)cc1	-1	-1	0	5	-9	-3
O=[N+]([O-])c1ccc(-c2nc(Nc3cccc(O)c3)c3ccccc3n2)cc1	-9	1	5	-4	-33*	-1
CN1OC[C@@H]2CN(Cc3cc(Cl)cc(Cl)c3)[C@H](c3cccc(-c4ccc(C#N)cc4)c3)C[C@@H]21	/	/	/	/	/	-31*
Cc1cc(NC(=O)c2c(Cl)cccc2Cl)no1	-5	-1	3	30*	14	1
SMILES	D1 potentiator	TRHR agonist	D1 agonist	TRHR PAM	D1 antag	LDHA inh
O=C(c1ccccc1)c1c2c(cc3sc4ccccc4[n+]13)-c1cccc3cccc-2c13	-5	79*	242*	22	-25	3
CCOC(=O)c1ccc(NCc2ccc3c(c2)OCO3)cc1	-3	-1	6	1	-27	-1
CN1CCN(C(=O)C2=C[C@H](c3coc4ccccc4c3=O)C[C@H](OCc3ccc(CO)cc3)O2)CC1	34*	0	-3	-8	-20	0
COC(=O)c1ccc(NC(=O)CC2C(=O)N(c3ccccc3)C(=O)N2Cc2ccco2)cc1 (stereo unspecified)	-8	0	1	18	5	0
CCOCCCNC(=O)CC1CCCC1	/	/	/	/	/	0
NC(=O)c1ccccc1O	4	0	2	3	-16	5
O=C(O)c1ccc(SC(F)(F)F)cc1	/	/	/	/	/	0
CCOC(=O)c1c(NC(=O)/C=C/c2ccc(C)cc2)sc2c1CCCC2	-1	1	39*	1	-17	-12
Cc1ccc(CN(Cc2ccco2)C(=O)COc2ccc(C(C)C)cc2)cc1	1	-1	46*	4	-56*	8
CCn1c(SCC(=O)c2[nH]c(C)c(C(C)=O)c2C)nnc1-c1ccncc1	-7	0	3	-3	-2	1
O=C(CSc1nnc(-c2cccnc2)n1-c1ccccc1)Nc1ccccn1	-3	1	2	2	5	-2
CN(C)CCN(Cc1ccco1)C(=O)c1oc2ccccc2c1NC(=O)c1ccccc1	-5	1	9	-4	-42*	-2
COc1ccc(-n2ncc3c(N(C)C4CCCCC4)ncnc32)cc1	1	1	4	-14	-17	-12
CCS(=O)(=O)N1CCC(C(=O)NCc2ccc(F)cc2Cl)CC1	-4	0	2	0	2	-8
COc1ccc(-c2noc(N3CCC(C(=O)N4CCN(c5ccccc5OC)CC4)CC3)n2)cc1	-4	1	8	-10	-56*	-2
CCN(c1ccccc1)S(=O)(=O)c1cccc(C(=O)NCc2cccnc2)c1	4	-1	8	10	2	-2
O=C(NCCc1csc(-c2ccc(F)cc2)n1)c1cccc(F)c1	-4	0	7	0	-55*	1
COC(=O)c1c(C)n(-c2ccccc2)c2ccc(O)cc12	/	/	/	/	/	9
O=C(NC1CCCc2c1cnn2-c1ccc(F)cc1F)c1ccccn1 (stereo unspecified)	-3	0	3	1	3	1
Cc1ccc(NC(=O)CNC(=O)N2CC(=O)Nc3ccccc32)cc1F	-10	1	3	-4	-2	-1
COC(=O)c1cc(-c2ccc(Cl)cc2)nc2onc(C(C)C)c12	/	/	/	/	/	3
CCCc1c(CC)c(=N)c2ccccc2n1C	-8	-1	10	14	11	-45*
